According to PubChem BioAssay AID1159580 (chemical genetic matrix, 2015):
In all, about 5,500 compounds went through this assay and about 2,000 (36%) were called active. Another 18% or so got no clear call; they are omitted. No stated cut-off is given here; in the data, active means normalized growth mostly below about 0.91 (no sharp cut-off); inconclusive means no clear call, values can overlap the other calls; inactive means mostly above about 0.92. This is one part of the list.

Test: chemical genetic growth profiling, strain panel (AID 1159580);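 further: tested at 20 µM; growth read once vehicle control cultures reached saturation at 30 °C; 1 = growth at the plate median or of vehicle wells; lower values mean less growth of the strain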
Conditions: S. cerevisiae deletion strains, growth OD

Measured: normalized growth

Nc1ncnc2c1ncn2C1C[C@H](O)[C@@H](CO)O1 (stereo partly specified)
inactive: locus YJR043C, strain POL32, hits give low values 0.996 | locus YJR066W, strain TOR1, hits give low values 0.853 | locus YKL009W, strain mrt4, hits give low values 0.987 | locus YKL068W, hits give low values 0.991 | locus YKL085W, strain MDH1 (second series), hits give low values 0.997 | locus YKL085W, strain MDH1, hits give low values 0.997 | locus YKL160W, strain elf1, hits give low values 1.01 | locus YKL190W, strain CNB1, hits give low values 0.993 | locus YKR001C, strain vps1, hits give low values 1.01 | locus YKR026C, strain gcn3, hits give low values 1.02 | locus YKR091W, strain srl3, hits give low values 1.01 | locus YLL001W, strain dnm1, hits give low values 1.02 | locus YLL026W, hits give low values 1.01 | locus YLL041C, strain sdh2, hits give low values 1.02 | locus YLR027C, strain aat2, hits give low values 1.02 | locus YLR039C, strain RIC1, hits give low values 1.04 | locus YLR058C, strain SHM2, hits give low values 0.985 | locus YLR102C, strain apc9, hits give low values 0.999 | locus YLR221C, strain rsa3, hits give low values 1.01 | locus YLR258W, strain gsy2, hits give low values 1.01 | locus YLR262C, strain YPT6 (second series), hits give low values 0.998 | locus YLR262C, strain YPT6, hits give low values 1.04 | locus YLR268W, strain sec22, hits give low values 1.04 | locus YLR320W, strain mms22, hits give low values 1.03 | locus YLR330W, strain CHS5, hits give low values 0.994 | locus YLR342W, strain FKS1 (second series), hits give low values 1.02 | locus YLR342W, strain FKS1, hits give low values 1.03 | locus YLR357W, strain rsc2, hits give low values 1.01 | locus YLR370C, strain arc18, hits give low values 1.02 | locus YLR371W, strain rom2, hits give low values 0.98 | locus YLR384C, strain iki3, hits give low values 1.01 | locus YLR418C, strain cdc73, hits give low values 0.966 | locus YML016C, strain PPZ1, hits give low values 0.997 | locus YML032C, strain rad52, hits give low values 0.966 | locus YML120C, strain ndi1, hits give low values 1.01 | locus YML124C, strain tub3, hits give low values 0.99 | locus YMR058W, strain fet3, hits give low values 1.02 | locus YMR078C, strain ctf18, hits give low values 0.993 | locus YMR125W, strain sto1, hits give low values 1.01 | locus YMR129W, hits give low values 1.01 | locus YMR205C, strain PFK2, hits give low values 1.05 | locus YMR223W, strain ubp8, hits give low values 0.986 | locus YMR231W, strain pep5, hits give low values 0.991 | locus YMR307W, strain GAS1, hits give low values 0.988 | locus YNL067W, strain RPL9B, hits give low values 0.995 | locus YNL071W, strain lat1, hits give low values 1.02 | locus YNL153C, strain GIM3, hits give low values 0.987 | locus YNL183C, strain NPR1, hits give low values 0.855 | locus YNL209W, strain ssb2, hits give low values 1.01 | locus YNL233W, strain BNI4, hits give low values 1 | locus YNL248C, strain rpa49, hits give low values 1.01 | locus YNL250W, strain rad50, hits give low values 0.987 | locus YNL271C, strain bni1, hits give low values 0.992 | locus YNL298W, strain CLA4, hits give low values 0.989 | locus YNL307C, strain MCK1, hits give low values 1.01 | locus YNL322C, strain KRE1 (second series), hits give low values 1.02 | locus YNR049C, strain mso1, hits give low values 1.01 | locus YNR052C, strain pop2, hits give low values 0.985 | locus YOL012C, strain htz1 0.909 | locus YOL147C, strain pex11, hits give low values 0.995 | locus YOR001W, strain rrp6, hits give low values 1.02 | locus YOR061W, strain CKA2, hits give low values 0.967 | locus YOR069W, strain VPS5, hits give low values 1 | locus YOR070C, strain gyp1, hits give low values 0.999 | locus YOR080W, strain dia2, hits give low values 1.02 | locus YOR083W, strain WHI5, hits give low values 1.01 | locus YOR106W, strain vam3, hits give low values 1.01 | locus YOR136W, strain idh2, hits give low values 1 | locus YOR144C, strain elg1, hits give low values 0.988 | locus YOR184W, strain ser1, hits give low values 0.988 | locus YOR231W, strain MKK1, hits give low values 0.873 | locus YOR265W, strain rbl2, hits give low values 0.987 | locus YOR270C, strain vph1, hits give low values 1.03 | locus YOR290C, strain snf2, hits give low values 1.02 | locus YOR316C, strain cot1, hits give low values 0.994 | locus YPL051W, strain arl3, hits give low values 1.01 | locus YPL078C, strain atp4, hits give low values 1.01 | locus YPL106C, strain sse1, hits give low values 1.02 | locus YPL240C, strain hsp82, hits give low values 1 | locus YPL256C, strain CLN2, hits give low values 0.911 | locus YPR119W, strain clb2, hits give low values 0.993 | locus YPR141C, strain kar3, hits give low values 0.988 | locus YPR163C, strain tif3, hits give low values 1 | locus YPR167C, strain met16, hits give low values 0.989 | strain wtn01, hits give low values 1.03
active: locus YLR113W, strain HOG1, hits give low values 0.845
